Screens from PubChem.
Shown are actives, neighbours in structure and some others; about 11% of the full set was active somewhere.
HEK293 tox – cytotoxic compounds in HEK 293 cells | AID 1345083 | Potency, µM (top dose mostly 115 µM), for the others: at the highest dose activity change, negative = cytotoxicity, most hits filed as inhibitors | HEK 293 viability, ATP luminescence (CellTiter-Glo), 48-72 h | actives 6.6% (n = 94,000); further: on the % scale 0 is the no-effect control and ±100 the full control effect; nearly all actives have a fitted effect of over 60% in size
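HEK 293 cells seeded at 250 cells/well were exposed to compound for 48 or 72 hr at 37 degree Celsius. Viability taken as ATP content by CellTiter-Glo luminescence.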
FLuc inh-1 – blocks purified firefly luciferase enzyme activity | actives 2.5% (n = 76,000) | AID 1347043 | P08659 | Potency, µM (top dose mostly 115 µM), usual class: inhibitors | purified P. pyralis luciferase, luminescence, biochemical; further: on the % scale 0 is the no-effect control and ±100 the full control effect; nearly all actives have a fitted effect of over 65% in size
Target sequence (P08659 whole entry, looked up): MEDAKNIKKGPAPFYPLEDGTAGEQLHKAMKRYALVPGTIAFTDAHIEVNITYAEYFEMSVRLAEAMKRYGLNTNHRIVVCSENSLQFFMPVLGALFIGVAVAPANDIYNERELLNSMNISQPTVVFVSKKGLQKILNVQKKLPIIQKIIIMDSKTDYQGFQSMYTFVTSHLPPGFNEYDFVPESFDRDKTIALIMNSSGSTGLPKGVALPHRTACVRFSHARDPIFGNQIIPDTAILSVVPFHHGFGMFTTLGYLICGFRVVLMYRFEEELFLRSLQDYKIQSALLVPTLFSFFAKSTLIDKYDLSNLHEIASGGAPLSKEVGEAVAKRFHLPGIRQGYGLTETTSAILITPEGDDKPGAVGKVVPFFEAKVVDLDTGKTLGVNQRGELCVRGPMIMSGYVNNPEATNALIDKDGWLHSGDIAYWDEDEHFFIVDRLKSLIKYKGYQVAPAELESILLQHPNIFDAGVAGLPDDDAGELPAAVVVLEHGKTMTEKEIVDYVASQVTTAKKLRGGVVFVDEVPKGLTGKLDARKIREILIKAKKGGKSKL
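Biochemical qHTS: compound (6-point titration) added to 10uM D-luciferin plus 10uM ATP in Tris acetate pH 7.5 buffer with Mg, Tween-20 and BSA, then purified enzyme at 10nM; light output imaged.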
NPR1 antag – antagonists of human natriuretic peptide receptor Npr1; Potency, µM (doses to about 46.3 µM), for the others: top-dose activity change, negative = inhibition, actives largely listed as inhibitors; HEK293 hNpr1 GloSensor cGMP, ANP-stimulated luminescence; actives 1.6% (n = 76,000); AID 1347048; calls by dose curve; further: on the % scale 0 is the no-effect control and ±100 the full control effect; nearly all actives have a fitted effect of over 60% in size
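Compound pre-incubated 30 min at room temperature on GloSensor-loaded HEK293 cells stably carrying hNpr1 and the pGS-40F cGMP biosensor. Stimulation uses hNppA at 0.1 nM final; luminescence is taken at baseline and 20 min post-agonist.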
3T3 cytotox – kills NIH 3T3 cells. Potency, µM (series often up to 96.7 µM), inactives show top-dose activity change, negative = cytotoxicity, actives largely listed as inhibitors. NIH 3T3 viability, CellTiter-Glo ATP luminescence, 48-72 h. AID 1345082. actives 4.3% (n = 94,000); further: on the % scale 0 is the no-effect control and ±100 the full control effect; nearly all actives have a fitted effect of over 55% in size
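Viability of NIH 3T3 cells after 48 or 72 hr compound treatment at 37 °C was assessed by CellTiter-Glo, with luminescence imaged following a 10 min room-temperature step.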
FLuc SDR -ATP – firefly luciferase binding stabilization, ATP absent; shares compounds with FLuc inh-1; Purified FLuc-C-HiBiT, Nano-Glo HiBiT luminescence, no ATP; Potency, µM (highest dose often 32.7 µM), for the others: top-dose activation (signal gain), most hits filed as activators; actives 7.8% (n = 1,300); AID 1963318; further: nearly all actives have a fitted effect of over 55% in size
FLuc SDR ATP – binders stabilizing firefly luciferase, plus ATP | AID 1963319 | Potency, µM (doses to about 32.7 µM), for inactives: at the highest dose activation (gain of signal), actives largely listed as activators | purified FLuc-C-HiBiT + ATP, HiBiT complementation luminescence | shares compounds with FLuc inh-1 | actives 8.7% (n = 1,300);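 further: signal reports ligand binding via conformational change of the enzyme rather than luciferase catalysis; % of control where 0% means no effect; nearly all actives have a fitted effect of over 55% in size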
FLuc inh-2 – inhibitors of firefly luciferase enzymatic activity; Potency, µM (top dose mostly 32.7 µM), for inactives: at the top dose activity change, negative = inhibition, most hits filed as inhibitors; purified FLuc-C-HiBiT enzyme, luciferin luminescence; actives 42% (n = 1,300); shares compounds with FLuc inh-1; further: on the % scale 0 is the no-effect control and ±100 the full control effect; nearly all actives have a fitted effect of over 70% in size
* = called active by the depositor; i = inactive; ? = inconclusive; · = not tested or not shown; [ ] = another dose, or the depositor's remark. Unless noted, the call rests on the fitted dose curve; in most records, active means well fitted curve in the direction sought with a large enough effect; inconclusive means small, poorly fitted or top-dose-only effect, or another doubt; inactive means no such curve, though single readings can be large; an effect the other way counts as inactive or inconclusive. Potency means the concentration at half of the fitted maximal effect.

SMILES	HEK293 tox	FLuc inh-1	NPR1 antag	3T3 cytotox	FLuc SDR -ATP	FLuc SDR ATP	FLuc inh-2
O=C(C1CCC1)N1c2ccccc2CC1c1noc(C2CCOCC2)n1 (stereo not drawn)	?	1.78µM*	?	-15.2%	21.1%	18.5%	?
O=C(Nc1cccc(Cl)c1)C1CCN(C(=O)c2ncn3c2COC(c2ccc(F)cc2)C3)CC1 (stereo not drawn)	?	?	?	-10.0%	·	·	·
COc1ccc(-c2ccnc(N[C@H]3CO[C@H]4[C@@H]3OC[C@H]4OC(=O)Nc3cccc(C(F)(F)F)c3)n2)cc1	?	i	-19.3%	?	·	·	·
C#CCN(C)CC[C@@H]1CC[C@H](O)[C@@H](C(=O)NC2CCCCC2)O1	1.7%[172 µM]	i	-1.6%[70.6 µM]	-2.9%[138 µM]	·	·	·
CC(C)c1ccc(C(=O)Nc2cccc3cccnc23)cc1	·	·	·	·	17.5%	12.2%	?
Cc1ccc(NC(=O)c2cc3n(n2)CC(c2ccc(Cl)cc2)OC3)c(Cl)c1 (stereo not drawn)	?	i	-25.0%	-16.0%	·	·	·
COc1ccc(C(=O)Nc2noc3ccccc23)cc1	·	·	·	·	9.89µM*	3.13µM*	0.881µM*
O=C(c1cccs1)N1CCC(c2noc(-c3ccncc3)n2)C1 (stereo not drawn)	-0.2%	i	6.1%	-1.8%	·	·	·
Cc1cnc(C2CCC2)n1CC1CCN(C(=O)CC2CCCC2)CC1	?	i	-3.3%	-26.4%	·	·	·
CCNC(=O)C1C(c2cccc(NC(=O)c3ccc(C)cc3)c2)OC(=O)N1Cc1ccc(F)cc1 (stereo not drawn)	?	2.24µM*	11.2µM*	?	16.5%	1.57µM*	1.76µM*
CCOc1ccccc1CNC(=O)C1CCN(C(=O)c2ncn3c2COC(c2ccccc2)C3)CC1 (stereo not drawn)	-5.3%	3.98µM*	-11.8%	-21.1%	11.7%	2.21µM*	3.13µM*
Cc1nn2c(c1-c1ccccc1OCc1ccccc1)N(C(=O)C1CCOCC1)CCC2	?	i	-19.9%[70.6 µM]	?	·	·	·
COc1cccc(CCC(=O)N2CCCN(c3cc(-c4ccccc4)[nH]n3)CC2)c1	?	i	-1.7%	?	·	·	·
O=C1CC(Cc2ccccc2)CN1CC(=O)N1CCOC2(CCCC2)C1 (stereo not drawn)	-11.4%	i	4.3%	-25.0%	·	·	·
CC(C)(C)C(=O)Nc1ccc(-c2nc3ccccc3s2)cc1	·	·	·	·	0.0785µM*	0.0442µM*	0.0197µM*
c1cc(CN2CCNc3cc(-c4ccsc4)ncc3C2)ccn1	?	?	3.5%[70.6 µM]	-12.0%[138 µM]	·	·	·
COc1ccc(C(CC(=O)NCc2cccnc2)c2ccccc2)cc1 (stereo not drawn)	?	i	?	?	·	·	·
COc1ccc(-c2cc(N3CCCC(NC(=O)c4ccc5ncccc5c4)C3)n[nH]2)cc1 (stereo not drawn)	?	3.16µM*	-22.4%	?	11.4%	5.9%	3.94µM*
COc1cccc(-c2nc3cc(NC(=O)c4ccc(F)c(C#N)c4)ccc3s2)c1	·	·	·	·	14.6%	11.6%	-6.9%
O=C(Nc1ccc2c(c1)OCCO2)C1CN(S(=O)(=O)C2CC2)CC12CCCCC2 (stereo not drawn)	?	1.12µM*	?	-22.2%	?	?	4.42µM*
O=C(c1ccc2oc(-c3cccc(F)c3)nc2c1)N1CCCCC1CCO (stereo not drawn)	?	14.1µM*	-20.6%	?	18.4%	15.7%	?
Cc1ccc(-c2nc(C(=O)N3CCN(c4ccccc4)CC3)no2)cc1	?	12.6µM*	-1.6%	?	26.3%	13.0%	?
CCc1noc(-c2nc(-c3ccccc3C)no2)n1	?	14.1µM*	2.2%	-24.1%	9.2%	8.0%	-13.7%
O=C(NCCc1cnc[nH]1)c1ccc2nc(-c3ccc(F)cc3)cn2c1	?	10µM*	-7.8%	?	16.6%	15.2%	?
Brc1ccccc1-n1ncc2c1ncn1nc(Cc3ccccc3)nc21	·	·	·	·	15.6%	10.4%	-10.7%
SMILES	HEK293 tox	FLuc inh-1	NPR1 antag	3T3 cytotox	FLuc SDR -ATP	FLuc SDR ATP	FLuc inh-2
Cc1ccc(-c2noc([C@@H]3Cc4nc[nH]c4CN3C(=O)CCCC(=O)O)n2)cc1	-5.3%[172 µM]	?	-2.6%[70.6 µM]	-15.0%[174 µM]	·	·	·
O=C(NCCC1CCN(C(=O)Nc2cc(F)cc(F)c2)CC1)c1ccc2nc[nH]c2c1	2.2%	?	0.3%	-4.1%	·	·	·
COc1ccc(-c2ccc3nnc(CNC(=O)CNC(=O)c4ccccc4)n3n2)cc1	-7.6%	i	4.8%	-21.8%	·	·	·
COc1ccc(OC2CCN(C(C)=O)CC2)c(C(=O)NCc2csc(C(C)C)n2)c1	3.2%	i	8.0%	i	·	·	·
COc1cc(=O)n2c(c1C(=O)Nc1cccc(C(F)(F)F)c1)CCCC2	-0.6%	i	-2.1%	1.3%	·	·	·
CN1C[C@@H](NS(=O)(=O)c2ccc(C#N)cc2)C[C@H]1c1nc(-c2ccc(Cl)cc2)no1	?	10µM*	?	?	3.8%	4.1%	?
CCOc1ccccc1C(=O)Nc1cccc(-c2nc3ccccc3s2)c1	·	·	·	·	13.5%	11.0%	?
COc1cccc(C(=O)N2CC3(Cc4ccccc4CN3[S+](C)(=O)[O-])C2)c1	i	i	-3.1%	-8.1%	·	·	·
COC(=O)CNC(=O)c1nc2sccn2c1Br	3.8%[172 µM]	i	6.2%[70.6 µM]	-6.3%[138 µM]	·	·	·
O=C(Nc1cc(F)ccc1Cl)c1cc2n(n1)CC(c1ccc3c(c1)OCO3)OC2 (stereo not drawn)	?	?	1.5%	-19.7%	·	·	·
COc1ccc(C2=NOC3(CCN([S+](=O)([O-])c4cccs4)C3)C2)cc1 (stereo not drawn)	?	5.62µM*	?	?	11.0%	14.9%	-10.2%
COc1ccccc1-c1cc(C(=O)NCc2ccccc2F)c2cnn(C)c2n1	-12.0%	·	·	-18.8%	·	·	·
CCOc1cc2c(cn1)NCCN(Cc1ccccc1O)C2	?	i	1.3%[70.6 µM]	-20.0%[138 µM]	·	·	·
CCCCCc1nn2cc(-c3ccccc3)nc2s1	·	·	·	·	?	?	0.624µM*
CC(=O)Nc1cccc(-c2nc(N3CCOCC3)cc3c2CN(Cc2cnn(C)c2)C3=O)c1	-21.1%	i	9.2%	?	·	·	·
Cc1cccc(OCC(=O)Nc2cccc(-c3nc4ccccc4s3)c2)c1	·	·	·	·	13.7%	9.7%	?
O=C(Cn1c(=O)c2c(n1Cc1ccccc1)CN(Cc1ccccc1)CC2)NCc1ccc(F)cc1	?	i	?	?	·	·	·
COc1ccc(NC(=O)N2CCc3c(C(=O)NCCN4CCCCCC4)cccc32)cc1	?	1.58µM*	10µM*	-23.1%	?	0.785µM*	0.556µM*
COc1ccc(NC(=O)c2cc3c(=O)[nH]c(C)cn3n2)cc1OC	?	7.08µM*	0.0%	-19.0%	?	?	9.89µM*
O=C(Nc1ccc(Cl)cc1)N1CCCN(CCn2nc3n(c2=O)CCCC3)CC1	?	·	·	-16.9%	·	·	·
Cn1ccnc1C(O)c1cc2n(n1)CCN(c1ncnc3nc[nH]c13)C2 (stereo not drawn)	0.6%	i	0.1%	-4.6%	12.8%	8.1%	2.1%
